PubChem BioAssay AID1346378 (National Center for Advancing Translational Sciences (NCATS), 2018)
Among all 420,000 compounds or so, about 540 (0.13%) were called active. For the sample, actives were picked, then their nearest neighbours and some compounds at random. A number with no mark means an inactive call. Cut-off read from the data, not from the text of the source: active = activity change below about -50%; inconclusive = mostly about -30% to -49%; inactive = weaker than that.
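Note: -100% = wells without enzyme as full effect.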

These molecules were tested against Phosphatidylinositol 4-kinase type 2-alpha (Homo sapiens) (UniProt Q9BTU6) (assay: qHTS for small molecular inhibitors of PI4K2A). Details: purified PI4K2A, ADP-Glo luminescence, 1 h; at 76.9 µM, hits give low values.
Phosphatidylinositol 4-kinase type 2-alpha (Homo sapiens), sequence (Q9BTU6 whole entry, looked up): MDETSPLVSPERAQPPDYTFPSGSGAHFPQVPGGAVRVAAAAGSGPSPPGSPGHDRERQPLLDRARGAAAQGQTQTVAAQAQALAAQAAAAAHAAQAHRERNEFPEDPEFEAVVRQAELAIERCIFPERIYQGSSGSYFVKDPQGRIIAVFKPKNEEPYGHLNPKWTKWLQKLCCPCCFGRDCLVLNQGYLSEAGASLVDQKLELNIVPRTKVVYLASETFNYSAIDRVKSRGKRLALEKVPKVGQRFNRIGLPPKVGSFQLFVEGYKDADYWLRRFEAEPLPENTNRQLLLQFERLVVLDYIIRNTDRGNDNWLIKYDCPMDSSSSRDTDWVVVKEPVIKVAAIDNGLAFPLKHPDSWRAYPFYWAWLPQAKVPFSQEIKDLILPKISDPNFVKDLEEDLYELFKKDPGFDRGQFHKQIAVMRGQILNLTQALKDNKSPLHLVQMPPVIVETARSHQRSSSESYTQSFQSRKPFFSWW
Method in brief: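 PI4K2A activity was measured by ADP-Glo luminescence: enzyme (4 ug/mL stock) and phosphatidylinositol (1.2 mM stock) in Tris pH 7.5/MgCl2/EGTA/Triton X-100 buffer were reacted with ATP (300 microM stock) for one hour at ambient temperature.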
Work on `COc1cccc(C(=O)Nc2ccc3oc(-c4ccc5ccccc5c4)nc3c2)c1` yielded an activity change, negative = inhibition of -2.82%.
Molecule `CCC(=O)Nc1ccc2nc(SCC(=O)N3CCc4ccccc43)sc2c1` has an activity change, negative = inhibition of -5.07%.
In the case of `COc1ccc(C(=O)Nc2ccccc2C(=O)N/N=C/c2ccc(O)c(OC)c2)cc1`, the activity change, negative = inhibition is reported as -68.9% (active).
For `O=C(C1CC1)N1CCc2cc(Br)cc(S(=O)(=O)N3CCN(c4ccccc4F)CC3)c21`, the activity change, negative = inhibition was -2.46%.
Molecule `CCN(C(=O)Cn1cc(S(=O)(=O)N2CCN(c3ccccc3F)CC2)c2ccccc2c1=O)c1ccc(C)c(C)c1` has an activity change, negative = inhibition of -1.44%.
For `CCCC(=O)Nc1cc(C(=O)NCc2ccc(OC)cc2)ccc1S(=O)(=O)c1ccc(Cl)cc1`, the activity change, negative = inhibition was 1.05%.
With `CCOc1ccccc1CNC(=O)C1CCCN(S(=O)(=O)c2ccc3c(ccn3C)c2)C1` (stereo unspecified) the activity change, negative = inhibition was 2.73%.
`COc1ccc(-c2cc(=O)oc3cc(OC(C)C(=O)NCC4CCC(C(=O)O)CC4)ccc23)cc1` (stereo unspecified) was tested, and the activity change, negative = inhibition was -0.472%.
Work on `COC(=O)c1ccc(OC)c(Cn2c(=O)n(Cc3ccccc3)c(=O)c3c2c2cc(OC)ccc2n3C)c1` yielded an activity change, negative = inhibition of 4.84%.
For `Cc1cccc(C)c1NC(=O)c1ccc(N)cc1`, the activity change, negative = inhibition was 2.75%.
Work on `Cc1ccc(-n2nc(C)c(C(=O)O)c2-n2cccc2)cc1` yielded an activity change, negative = inhibition of 3.8%.
Work on `CCc1ccc(NC(=O)c2cc(S(=O)(=O)NC3CCCCCC3)ccc2F)cc1` yielded an activity change, negative = inhibition of 1.04%.
With `O=C(NCC(c1cccnc1)N1CCc2ccccc21)c1cccc(C(F)(F)F)c1` (stereo unspecified) the activity change, negative = inhibition was -0.743%.
`CC(C)c1ccc(C2CC(=O)N3CN(C4CCCCC4)CSC3=C2C#N)cc1` (stereo unspecified) showed an activity change, negative = inhibition of -15.6%.
`COc1ccccc1CNC(=O)CCn1c(=O)c2ccccc2n(CC(=O)Nc2ccc(Br)cc2F)c1=O` was tested, and the activity change, negative = inhibition was 2.55%.
`CC(C)Sc1oc(-c2cccs2)nc1S(=O)(=O)c1ccc(Cl)cc1` showed an activity change, negative = inhibition of 2.5%.
`CCS(=O)(=O)N1CCc2cc(C(=O)NCc3ccc(OC)cc3)ccc21` showed an activity change, negative = inhibition of -0.384%.
Work on `COc1ccc(OC)c(NC(=O)C2CCCN(S(=O)(=O)c3ccc4c(c3)CCCC(=O)N4)C2)c1` (stereo unspecified) yielded an activity change, negative = inhibition of -2.64%.
With `CCOCCCNC(=O)c1c(NC(=O)Cc2coc3ccc(C)cc23)sc2c1CCC2` the activity change, negative = inhibition was -1.23%.
`CCOc1ccc(C(NC(=O)c2cc(OC)c(OC)c(OC)c2)c2cc(Cl)c3cccnc3c2O)cc1` (stereo unspecified) was tested, and the activity change, negative = inhibition was -3.07%.
Molecule `CC1(C)OC[C@@H](COC(=O)CCc2ccc(OC[C@@H](O)CNCCNC(=O)N3CCOCC3)cc2)O1` has an activity change, negative = inhibition of 2.53%.
`Cc1[nH][nH]c(=O)c1C(c1ccc(-c2ccc(Cl)cc2)o1)c1c(C)[nH][nH]c1=O` gave an activity change, negative = inhibition of -14%.
With `O=C(COc1cccc(F)c1)Oc1ccc(C(=O)c2ccccc2)cc1` the activity change, negative = inhibition was -2.11%.
`CCCn1ccc2c(OCC(=O)NCc3ccc(F)cc3)cccc2c1=O` gave an activity change, negative = inhibition of 1.12%.
In the case of `Cc1cc(C)cc(OCC(=O)Nc2nc(-c3ccc(F)cc3)ns2)c1`, the activity change, negative = inhibition is reported as -6.03%.
`Cc1ccc2oc(=O)c3cnn(CC(=O)NCc4ccccc4Cl)c3c2c1` showed an activity change, negative = inhibition of 2.09%.
For `O=C(NCc1ccc(F)cc1)c1ccc(Cn2c(SCc3ccc(F)cc3)nc3cccnc32)cc1`, the activity change, negative = inhibition was -1.71%.
`CCNC(=O)c1cnn(-c2ccccc2)c1-c1ccccc1` gave an activity change, negative = inhibition of 2.38%.
Work on `O=C1CCCc2cc(S(=O)(=O)N3CCCC(C(=O)NCc4ccccc4)C3)ccc2N1` (stereo unspecified) yielded an activity change, negative = inhibition of -5.19%.
Work on `Cc1ccc(C(=O)COC(=O)C(Cc2c[nH]c3ccccc23)NC(=O)c2ccc(Br)cc2)cc1` (stereo unspecified) yielded an activity change, negative = inhibition of 1.44%.
For `CNC(=O)c1ccc(-c2nc(CN3CCc4ccccc43)c(C)o2)cc1`, the activity change, negative = inhibition was 2.42%.
